Assay outcomes: PubChem BioAssay, National Center for Advancing Translational Sciences (NCATS)
CHX counter: affects cycloheximide protein synthesis inhibition readout, counter-screen. cell reporter, cycloheximide protein synthesis inhibition counterscreen. max response, %. actives 12% (n = 300,000); in the data active means max response mostly above about 13%, no sharp cut-off; inactive means mostly below about 14%; further: read at 38.3 µM for the half of the compounds with a filed dose; 0% is about no effect
Pf growth 96h: P. falciparum growth inhibition at 96 hours; actives 6.9% (n = 320,000); Potency, µM (highest dose often 28.7 µM), for inactives: at the highest dose activity change, negative = inhibition, most hits filed as inhibitors; P. falciparum luciferase reporter growth, 96 h; AID 504834; further: potency means the concentration at half of the fitted maximal effect; on the % scale 0 is the no-effect control and ±100 the full control effect
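Cell-based qHTS: luciferase-tagged P. falciparum in erythrocytes (2% hematocrit, 0.05% parasitemia final) incubated with compounds for 96 hours, 37 C, 5% CO2; luciferase detection reagent then added and luminescence measured.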
Pf growth 48h: P. falciparum growth inhibition at 48 hours (one generation). Potency, µM (titrated, usually from 28.7 µM), for inactives: at the highest dose activity change, negative = inhibition, actives largely listed as inhibitors. P. falciparum luciferase growth in erythrocytes, 48 h. actives 5.9% (n = 310,000). AID 504832; further: potency means the concentration at half of the fitted maximal effect; on the % scale 0 is the no-effect control and ±100 the full control effect
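Firefly luciferase activity from engineered P. falciparum reports growth; inhibitors lower the luminescent signal. Cultures contained 2% hematocrit erythrocytes at 0.1% final parasitemia.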
HCV inh: HCV inhibition. Huh7.5.1 HCVcc-Cre infection, luciferase reporter, 44 h. Potency, µM (doses to about 41.8 µM), for inactives: top-dose activity change, negative = inhibition, most hits filed as inhibitors. actives 3.4% (n = 340,000). AID 651820; further: potency means the concentration at half of the fitted maximal effect; on the % scale 0 is the no-effect control and ±100 the full control effect
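Antiviral activity was scored by luciferase reporter output from cells infected with HCVcc-Cre (~0.5 moi) in presence of compound, 44 h infection period, cells seeded 1,000/well 4 h prior.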
HCMV antiviral: blocks human cytomegalovirus replication. HFF cells, HCMV-luciferase reporter, 72 h; active compounds read low. actives 4.5% (n = 410,000). AID 1259415. activity change, negative = inhibition, % at 57.5 µM; in the data active means activity change below about -60%; inconclusive means no clear call, values can overlap the other calls; inactive means above about -39%; further: on the % scale 0 is the no-effect control and ±100 the full control effect
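Luciferase read-out from HCMV-luciferase-infected HFFs (MOI 1 PFU/cell) 72 h post infection at 37C; compounds added after 16 h cell attachment; activity normalized between buffer-only basal and Salinomycin (10uM) inhibitor controls.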
Shiga inhibitor: inhibitors of Shiga toxin in Vero cells | Vero cells, Shiga toxin protein synthesis inhibition reporter | inhibition, % at 38.7 µM | actives 9.2% (n = 290,000); in the data active means inhibition mostly above about 28%, no sharp cut-off; inactive means mostly below about 43%; further: 0% is about no effect
Active calls of the source: *; i = inactive; ? = inconclusive; / = no result shown; ! = a repeat was not active. Sampled rows, rich in hits. Any-hit rate of the full collection: about 21%. Unless noted, the call rests on the fitted dose curve; in most records, active means well fitted inhibition curve with a large enough effect; inconclusive means small, poorly fitted or top-dose-only effect, or another doubt; inactive means no such curve, though single readings can be large or run the other way.

SMILES	CHX counter	Pf growth 96h	Pf growth 48h	HCV inh	HCMV antiviral	Shiga inhibitor
COc1ccc(NS(=O)(=O)c2ccc(C(=O)NCC3(N4CCOCC4)CCCCC3)cc2)cc1	/	/	/	?	-5	/
COc1cc(/C=C(\C#N)c2nc3ccccc3[nH]2)ccc1OCc1ccccc1F	/	/	/	/	27	/
O=C(CSC1=Nc2ccccc2C2CC=NN12)NCc1ccco1 (stereo not drawn)	/	/	/	?	-3	/
Cc1[nH]c2ccccc2c1/C=N\NC(=O)c1ccco1	30*	-14%	8%	3%	?	57*
Cc1ccnc(NC(=O)/C=C/c2cccs2)c1	50*	121%	45%	?	104	97*
COc1ccc2[nH]c(=O)c(CNc3ccc(C)cc3C)cc2c1	30*	10%	26%	13%	-15	70*
Cn1c(=O)c(NCCc2ccccc2)c2c3c(cccc31)C(=O)c1ccccc1-2	-6	9.3µM*	/	?	-10	-12
O=C(CSc1ccsc1[N+](=O)[O-])Nc1cccc(F)c1	21*	17%	18%	-23%	13	30
CCNC(=O)CSc1nc(-c2ccc(F)cc2)cs1	32*	?	27%	-20%	47	101*
COc1ccc2[nH]c(=O)c(CNc3ccccc3C)cc2c1	43*	49%	43%	-24%	0	90*
C=CCn1c(=S)[nH]c2nc3c(cc2c1=O)CCCC3	29*	38%	9%	?	47	29*
Cc1cccc(Nc2nnc(SCC(=O)c3c(N)n(C4CC4)c(=O)[nH]c3=O)s2)c1	/	6.6µM*	-18%	16%	-14	/
CCOc1cc(C(=O)N(C)CC(=O)Nc2cccc3ccccc23)ccc1OC	/	-17%	?	2%	0	/
Cc1ccc(CNC(=O)c2c(-c3cccc(Br)c3)noc2C)o1	/	/	/	/	-11	/
CCC(=Nc1ccc2c(c1)CCC2)c1c(O)n(C2CCCCC2)c(=O)[nH]c1=O	2	?	/	1%	-85*	-10
COC(=O)C1=C(c2ccc(Cl)c(C(F)(F)F)c2)C[C@@H]2CC[C@H]1N2C(=O)NCCNC(C)=O	/	-8%	?	9%	-7	/
CC(C)Cc1ccc(CN2CCCC(NC(=O)c3cccc(-n4cnnc4)c3)C2)cc1 (stereo not drawn)	13	-22%	13µM*	?	-60*	11
O=C(CSc1nnc(-c2ccncc2)o1)Nc1ccccc1C(F)(F)F	-1	-19%	?	23%	?	-8
CCc1ccccc1N1CSC2=C(C#N)C(c3cc(OC)c(OC)cc3OC)CC(=O)N2C1 (stereo not drawn)	6	68%	13µM*	?	8	-24
CCOC(=O)c1sc(NC(=O)c2nc3ncccn3n2)c(C(=O)OC(C)C)c1C	/	/	/	/	-2	/
Cc1cc2nc3ccc(N(C)C)cc3nc2cc1N	/	/	/	-16%	84	/
CC1(C)CC(=O)C=C(Nc2ccc([N+](=O)[O-])cc2)C1	-3	-3%	4%	-5%	50	-6
CN(C)S(=O)(=O)c1ccc(N2CCCC2)c(C(=O)NC(c2ccccc2)c2ccccc2)c1	-6	/	0.83µM*	?	-4	-17
CCCCSc1ncc(C(=O)OCC)c(N)n1	46*	?	i	?	131	68*
O=C(N/N=C/c1ccc(OC(F)F)cc1OC(F)F)c1cccc(S(=O)(=O)N2CCOCC2)c1	7	-4%	-21%	1%	-19	-6
O=C(c1n[nH]c2ccccc12)N1CCN(S(=O)(=O)c2ccccc2)CC1	/	7.4µM*	5.2µM*	12%	-19	/
Cc1cccc(-c2nc3scc(CCNC(=O)c4ccc(Br)o4)n3n2)c1	/	/	/	/	-4	/
CCOc1cc(C2NCc3ccccc3-n3cccc32)ccc1OC (stereo not drawn)	-4	23%	?	-7%	62	-6
